PubChem BioAssay (EPA / NIEHS)
Active and inactive are the calls of the source. The calls were made as follows: active = hit-call score of the fitted dose curve at least 0.9, where 1 is the maximum; inactive = score below 0.9.

Key:
[1] = read-out: Human Leukocyte Antigen - DR isotype (HLADR), HLA-DRA (gene 3122); experiment: BSK_BE3C_HLADR: BioMAP Diversity Plus: BE3C Assay for Human Leukocyte Antigen - DR isotype (HLADR) Biomarker Activity (AID 2283032); conditions: primary human bronchial epithelial cells; actives raise or lower the signal
Summary of the method: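 Primary human bronchial epithelial cells (BE3C); 24 h chemical exposure; HLA-DR by ELISA; bidirectional curve fit vs DMSO baseline.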

[2] = read-out: Vascular cell adhesion molecule 1 (VCAM1), VCAM1 (gene 7412); experiment: BSK_4H_VCAM1: BioMAP Diversity Plus: 4H Assay for Vascular cell adhesion molecule 1 (VCAM1) Biomarker Activity (AID 2283033); conditions: primary human endothelial cells (HUVEC); actives raise or lower the signal
Summary of the method: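 HUVEC, 24 h post-dose; VCAM-1 by ELISA. Bidirectional curve fit vs DMSO baseline. Parallel SRB total-protein stain (0.1% SRB after 10% TCA fixation, 560 nm) for cytotoxicity.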

[3] = read-out: Monokine induced gamma interferon (MIG), CXCL9 (gene 4283); experiment: BSK_BE3C_MIG: BioMAP Diversity Plus: BE3C Assay for Monokine induced gamma interferon (MIG) Biomarker Activity (AID 2283035); conditions: primary human bronchial epithelial cells; actives raise or lower the signal
Summary of the method: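 Dose cells (human primary bronchial epithelial), incubate 24 h, quantify MIG by ELISA, then fit concentration–response in both directions relative to DMSO control.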

[4] = read-out: Transforming growth factor beta 1 (TGFb1), TGFB1 (gene 7040); experiment: BSK_BE3C_TGFb1: BioMAP Diversity Plus: BE3C Assay for Transforming growth factor beta 1 (TGFb1) Biomarker Activity (AID 2283036); conditions: primary human bronchial epithelial cells; actives raise or lower the signal
Summary of the method: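 Read-out: ELISA for TGF-b1 in primary human bronchial epithelial cultures, 24 h post-dose. Bidirectional curve fitting vs DMSO control; gain or loss of signal both scored.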

[5] = read-out: Plasminogen activator inhibitor-1 (PAI1), SERPINE1 (gene 5054); experiment: BSK_BE3C_PAI1: BioMAP Diversity Plus: BE3C Assay for Plasminogen activator inhibitor-1 (PAI1) Biomarker Activity (AID 2283037); conditions: primary human bronchial epithelial cells; actives raise or lower the signal
Summary of the method: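 ELISA read-out of PAI-1 from human bronchial epithelial primary cells, 24 h post-dosing; bidirectional curve fit vs DMSO baseline, gain or loss of signal scored.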

[6] = read-out: Urokinase-type plasminogen activator receptor (uPAR), PLAUR (gene 5329); experiment: BSK_BE3C_uPAR: BioMAP Diversity Plus: BE3C Assay for Urokinase-type plasminogen activator receptor (uPAR) Biomarker Activity (AID 2283039); conditions: primary human bronchial epithelial cells; actives raise or lower the signal
Summary of the method: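 ELISA readout of uPAR on human lung primary bronchial epithelial cells, 24 h post-dosing. Bidirectional curve fit relative to DMSO vehicle baseline; gain or loss of signal both scored.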

[7] = read-out: Interleukin-6 (IL6), IL6 (gene 3569); experiment: BSK_CASM3C_IL6: BioMAP Diversity Plus: CASM3C Assay for Interleukin-6 (IL6) Biomarker Activity for (AID 2283040); conditions: primary human coronary artery smooth muscle cells; actives raise or lower the signal
[8] = read-out: Tissue plasminogen activator (tPA), PLAT (gene 5327); experiment: BSK_BE3C_tPA: BioMAP Diversity Plus: BE3C Assay for Tissue plasminogen activator (tPA) Biomarker Activity (AID 2283041); conditions: primary human bronchial epithelial cells; actives raise or lower the signal
Summary of the method: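 ELISA read-out of tPA on human primary bronchial epithelial cells, 24 h post-dosing; bidirectional fit vs DMSO negative control/baseline.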

[9] = read-out: Interleukin-8 (IL8), CXCL8 (gene 3576); experiment: BSK_CASM3C_IL8: BioMAP Diversity Plus: CASM3C Assay for Interleukin-8 (IL8) Biomarker Activity (AID 2283042); conditions: primary human coronary artery smooth muscle cells; actives raise or lower the signal;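 also: IL-8 protein level quantified by ELISA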
[10] = read-out: Human Leukocyte Antigen - DR isotype (HLADR), HLA-DRA (gene 3122); experiment: BSK_CASM3C_HLADR: BioMAP Diversity Plus: CASM3C Assay for Human Leukocyte Antigen - DR isotype (HLADR) Biomarker Activity (AID 2283043); conditions: primary human coronary artery smooth muscle cells; actives raise or lower the signal;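 also: cell-surface HLA-DR protein level quantified by ELISA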
[11] = read-out: Macrophage colony-stimulating factor (MCSF), CSF1 (gene 1435); experiment: BSK_CASM3C_MCSF: BioMAP Diversity Plus: CASM3C Assay for Macrophage colony-stimulating factor (MCSF) Biomarker Activity (AID 2283044); conditions: primary human coronary artery smooth muscle cells; actives raise or lower the signal;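 also: M-CSF protein amount quantified by ELISA after 24 h exposure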
[12] = read-out: Low-density lipoprotein receptor (LDLR), LDLR (gene 3949); experiment: BSK_CASM3C_LDLR: BioMAP Diversity Plus: CASM3C Assay for Low-density lipoprotein receptor (LDLR) Biomarker Activity (AID 2283045); conditions: primary human coronary artery smooth muscle cells; actives raise or lower the signal;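 also: LDLR protein level on the cell surface quantified by ELISA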
[13] = read-out: Monocyte Chemoattractant Protein-1 (MCP1), CCL2 (gene 6347); experiment: BSK_CASM3C_MCP1: BioMAP Diversity Plus: CASM3C Assay for Monocyte Chemoattractant Protein-1 (MCP1) Biomarker Activity (AID 2283046); conditions: primary human coronary artery smooth muscle cells; actives raise or lower the signal;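 also: MCP-1 level quantified by ELISA 24 h after dosing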
[14] = BSK_CASM3C_Proliferation: Cell Proliferation Assessment in the BioMAP Diversity Plus: CASM3C Assay (AID 2283047); conditions: primary human coronary artery smooth muscle cells;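 also: sulforhodamine B total protein stain as relative cell number at 560 nm; sub-confluent cells exposed 48 h before staining; fitted both ways against DMSO so gain or loss of cell number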
[15] = read-out: Monokine induced gamma interferon (MIG), CXCL9 (gene 4283); experiment: BSK_CASM3C_MIG: BioMAP Diversity Plus: CASM3C Assay for Monokine induced gamma interferon (MIG) Biomarker Activity (AID 2283048); conditions: primary human coronary artery smooth muscle cells; actives raise or lower the signal;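 also: MIG protein level measured by ELISA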
[16] = read-out: serum amyloid A (SAA), SAA1 (gene 6288); experiment: BSK_CASM3C_SAA: BioMAP Diversity Plus: CASM3C Assay for serum amyloid A (SAA) Biomarker Activity (AID 2283049); conditions: primary human coronary artery smooth muscle cells; actives raise or lower the signal;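 also: SAA protein level quantified by ELISA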
[17] = BSK_CASM3C_SRB: Viability Assessment in the BioMAP Diversity Plus: CASM3C Assay (AID 2283050); conditions: primary human coronary artery smooth muscle cells;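 also: total protein by SRB staining as cytotoxicity measure in parallel cultures; cells exposed to compound for 24 h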
[18] = read-out: Thrombomodulin, THBD (gene 7056); experiment: BSK_CASM3C_Thrombomodulin: BioMAP Diversity Plus: CASM3C Assay for Thrombomodulin Biomarker Activity (AID 2283051); conditions: primary human coronary artery smooth muscle cells; actives raise or lower the signal;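 also: thrombomodulin protein level measured by ELISA 24 h after dosing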
[19] = read-out: urokinase plasminogen activator (uPA), PLAU (gene 5328); experiment: BSK_BE3C_uPA: BioMAP Diversity Plus: BE3C Assay for urokinase plasminogen activator (uPA) Biomarker Activity (AID 2283038); conditions: primary human bronchial epithelial cells; actives raise or lower the signal
Summary of the method: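 Primary human bronchial epithelial cells, uPA measured by ELISA 24 h after dosing. Bidirectional change relative to DMSO; cytotoxicity checked in parallel cultures by sulforhodamine B total-protein staining.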

[20] = read-out: Interferon-gamma inducible Protein 10 (IP10), CXCL10 (gene 3627); experiment: BSK_BE3C_IP10: BioMAP Diversity Plus: BE3C Assay for Interferon-gamma inducible Protein 10 (IP10) Biomarker Activity (AID 2283034); conditions: primary human bronchial epithelial cells; actives raise or lower the signal
Summary of the method: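 ELISA readout of IP-10 in BE3C system: primary human bronchial epithelial cells, 24 h post-dosing; bidirectional curve fit vs DMSO baseline.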

Measured: AC50

O=C(O)C1(c2ccc3c(c2)OC[C@H](Cc2ccc(-c4ccccc4)cc2)[C@H]3O)CCCC1
active: [1] 7.34 µM | [3] 19.9 µM | [4] 13 µM | [5] 12.4 µM | [6] 14.1 µM | [8] 4.2 µM | [10] 25 µM | [14] 33.3 µM
not listed: [19] | [20]
inactive: all other assays above

Oc1cc(Cl)c(Cl)cc1Cl
active: [19] 26.2 µM | [8] 12.9 µM | [14] 30.8 µM
not listed: [5] | [18] | [20]
inactive: all other assays above

O=S(=O)(c1ccc(Cl)cc1)c1cc(Cl)c(Cl)cc1Cl
active: [2] 20 µM | [18] 8.36 µM
not listed: [20]
inactive: all other assays above

Cc1cc(Cl)ccc1OC(C)C(=O)O (stereo not drawn)
not listed: [19] | [20]
inactive: all other assays above

OC(Cc1ccccc1Cl)(Cn1cncn1)C1(Cl)CC1 (stereo not drawn)
not listed: [2]
inactive: all other assays above

c1ccc(-c2cccc(-c3ccccc3)c2)cc1
active: [1] 20 µM | [2] 14 µM | [8] 6.98 µM | [17] 33.5 µM | [18] 20 µM
not listed: [20]
inactive: all other assays above

CCCCN(CCCC)C(=S)[S-].CCCCN(CCCC)C(=S)[S-].[Ni+2]
not listed: [19] | [20]
inactive: all other assays above
